This note sets out measurements from ChEMBL document CHEMBL3988442, “University of Dundee, Small-Polar-MMV Screening Library” (2021).

In the first assay the target is T1, Aspartate--tRNA(Asp/Asn) ligase (Mycobacterium tuberculosis (strain ATCC 25618 / H37Rv)) (UniProt P9WFW3). Further: in the data most compounds retested in dose-response had high values.
T1 sequence (whole entry): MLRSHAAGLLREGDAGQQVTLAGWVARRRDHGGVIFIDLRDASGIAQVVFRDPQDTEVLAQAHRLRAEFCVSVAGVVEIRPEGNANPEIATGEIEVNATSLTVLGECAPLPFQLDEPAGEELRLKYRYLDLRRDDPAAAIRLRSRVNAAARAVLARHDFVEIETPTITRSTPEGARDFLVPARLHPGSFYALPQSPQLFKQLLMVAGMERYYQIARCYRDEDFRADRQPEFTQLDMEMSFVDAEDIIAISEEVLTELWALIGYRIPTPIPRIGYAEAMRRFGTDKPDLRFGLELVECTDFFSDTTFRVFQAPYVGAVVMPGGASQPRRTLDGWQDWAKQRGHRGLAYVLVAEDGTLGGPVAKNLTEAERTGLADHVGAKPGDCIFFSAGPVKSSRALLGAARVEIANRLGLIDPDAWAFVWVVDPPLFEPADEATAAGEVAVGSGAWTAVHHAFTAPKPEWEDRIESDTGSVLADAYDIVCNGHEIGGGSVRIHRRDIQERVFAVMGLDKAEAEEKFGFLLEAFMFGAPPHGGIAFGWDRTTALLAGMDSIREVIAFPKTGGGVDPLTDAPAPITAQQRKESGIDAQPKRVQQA
Description: Assay for Asp RNA synthetase-1 from Mycobacterium tuberculosis. To be noted: 30 µM. The assay is classed as functional. Details: scale not given: direction of the effect not stated beside the values.
For `COc1ccc(CCN2CCC(N3CCN(C)C3=O)CC2)cc1`, the Percent Effect was -1.97%.
Regarding `c1cnnc(N2CCCC2CNCc2nc(-c3ccsc3)no2)c1` (stereo not given), the Percent Effect was -0.433%.
The same measure, in the same setting: the same measure for `COC(=O)c1ccc(N2CCN(CCN3CCOCC3)C(C)C2)cc1` (stereo not given): -8.26%; for `CC(C)c1cc(NC(=O)CN2CCC(N3CCNC3=O)CC2)on1`: 0.0463%.
The same measure, in the same setting: to `CCN1CCC(c2nc3ccc(NC(C)C)cn3n2)CC1` belongs 2.52%; to `Cc1cc(C(=O)N2CCC(c3nccn3CCCN(C)C)CC2)no1`, 7.7%.
Still for that read-out and setting: to `CC(C)(CNC(=O)NCCOc1cccc(F)c1)C(N)=O` belongs -1.21%.
Consider `Cc1ccc(NC(=O)c2cc(S(=O)(=O)N3CCCCC3)c[nH]2)cc1F`, for which the Percent Effect turned out to be 1.97%.
For the molecule `CCc1nc(C2CCCN2Cc2nnc(Cc3ccccc3)o2)no1` (stereo not given), the Percent Effect was -0.231%.
The same measure, in the same setting: the same measure for `CCc1c(C(=O)NC2CCS(=O)(=O)C2)cnn1-c1ccc(F)cc1` (stereo not given): -1.69%.
Still for that read-out and setting: to `O=C1NCCN1C1CCN(Cc2ccccn2)CC1` belongs -1.42%.
On to `Cc1noc(NC(=O)c2ccc(C)c(F)c2)n1`, for which the Percent Effect is -11.1%.
On the same count and under the same terms, to `NC(=O)COc1ccc(CNCc2ccc(F)c(F)c2)cc1` belongs -1.73%; to `COCc1cc(NCc2cc(F)ccc2F)n2nccc2n1`, 7.1%.
For the molecule `CCCc1nnsc1C(=O)NCC1CCN(c2ccccn2)CC1`, the Percent Effect is -7.59%.
The same measure, in the same setting: to `Cc1cc2n(n1)CC(CNCc1ccnc(-n3ccnc3C)c1)CN2` (stereo not given) belongs -2.39%; to `Cc1ccc(-c2nc(CN3CCn4c(nnc4C4CC4)C3)cs2)o1`, -4.03%.
Still for that read-out and setting: the same measure for `O=C(NCCc1cccc(F)c1)NCC(O)c1cccc(F)c1` (stereo not given): -1.7%; for `COCCC(=O)N1CCC2(COCc3cnc(-c4ccccc4)nc32)C1` (stereo not given): -4.87%; for `COc1cccc(C(=O)Nc2cc(CC(C)C)nn2C)c1`: -7.31%.
Still for that read-out and setting: to `CCCc1n[nH]c(C2CN(C(=O)CCCn3cccn3)CCO2)n1` (stereo not given) belongs -0.947%; to `Cc1ccc(Cl)cc1N1CCC(CNC(=O)CCn2ccnc2)C1` (stereo not given), -2.41%.
On to `Cc1cc(C)c(OCC(=O)NS(=O)(=O)c2c(C)noc2C)c(C)c1`, for which the Percent Effect was -3.08%.
Still for that read-out and setting: to `CN(C)C(=O)C1CN(Cc2c[nH]cn2)CCN(C2CCOCC2)C1` (stereo not given) belongs 0.313%; to `Cc1cc(C)n(CC2CCCN2CCCS(N)(=O)=O)n1` (stereo not given), -0.589%; to `O=C(NCCc1nnc2n1CCC2)NCC1(c2cccc(F)c2)CC1`, -2.55%.
On the same count and under the same terms, the same measure for `O=C1CC[C@H]2[C@H](CCN2C(=O)C2CCOCC2)N1Cc1ccncc1`: -6.47%.
The same measure, in the same setting: to `CC(C)c1nccn1C1CCCN(C(=O)c2ccc3c(c2)OCO3)C1` (stereo not given) belongs -0.317%; to `Cc1nn(C)c(Cl)c1C1CCCN1C(=O)c1nccnc1N` (stereo not given), -0.929%.
Take `CC(C(=O)N1CCCN(c2ncccc2C#N)CC1)n1ccnc1` (stereo not given): the Percent Effect is -0.45%.
Same read-out and setting: the same measure for `CCCSCC(=O)NS(=O)(=O)c1ccc2c(c1)OCCO2`: -3.99%; for `O=C(CCc1nccs1)N1CCN(c2cccnn2)CC1`: -2.05%.
Still for that read-out and setting: the same measure for `O=C(CN1CCCS1(=O)=O)NCCOc1ccc2c(c1)CCC2`: -5.23%; for `O=S(=O)(NC1=NCN(CCc2cccs2)CN1)c1ccc(F)cc1`: -0.523%.
Take `Cn1nc(C2CCCN(Cc3ccsc3)C2)c2nccnc21` (stereo not given): the Percent Effect is -2.96%.
The same measure, in the same setting: the same measure for `COc1ccc(-c2nnc(SC(C)C(=O)NCC(C)C)[nH]2)c(OC)c1` (stereo not given): 7.67%; for `CCOCCn1c(=O)[nH]c2cc(C(=O)N(C)CCc3cn[nH]c3)ccc21`: 0.279%; for `COCCN1C[C@@H]2CN(Cc3ccsc3)CCC[C@]2(C(=O)O)C1`: 2.26%.
The same measure, in the same setting: the same measure for `CC(C)(C)n1ncc2c1NC(=O)CC2c1ccc(OCC(N)=O)cc1` (stereo not given): -2.88%; for `CC(C)(C)OC(=O)N1CCN(C(=O)c2sccc2C2CC2)CC1`: -2.9%.

The target of another assay is Shiga toxin 2 (Escherichia coli O157:H7) (UniProt P09385+P09386). Briefly: E. coli 0.157:H7 Shiga Toxin SOP - stx2 screening assay. The assay is classed as functional. Set-up: scale not given: direction of the effect not stated beside the values. To be noted: 30 µM.
For `COc1ccc(CCN2CCC(N3CCN(C)C3=O)CC2)cc1`, the Percent Effect amounted to 0.371%.
As to `c1cnnc(N2CCCC2CNCc2nc(-c3ccsc3)no2)c1` (stereo not given), the Percent Effect was -0.726%.
The same measure, in the same setting: to `COC(=O)c1ccc(N2CCN(CCN3CCOCC3)C(C)C2)cc1` (stereo not given) belongs 32.4%; to `CC(C)c1cc(NC(=O)CN2CCC(N3CCNC3=O)CC2)on1`, -28.7%; to `CCN1CCC(c2nc3ccc(NC(C)C)cn3n2)CC1`, 4.27%.
For the molecule `Cc1cc(C(=O)N2CCC(c3nccn3CCCN(C)C)CC2)no1`, the Percent Effect was -11.8%.
Same read-out and setting: to `CC(C)(CNC(=O)NCCOc1cccc(F)c1)C(N)=O` belongs 28.8%; to `Cc1ccc(NC(=O)c2cc(S(=O)(=O)N3CCCCC3)c[nH]2)cc1F`, 17.8%.
Same read-out and setting: the same measure for `CCc1nc(C2CCCN2Cc2nnc(Cc3ccccc3)o2)no1` (stereo not given): 6.08%; for `CCc1c(C(=O)NC2CCS(=O)(=O)C2)cnn1-c1ccc(F)cc1` (stereo not given): 9.21%.
Take `O=C1NCCN1C1CCN(Cc2ccccn2)CC1`: the Percent Effect was -6.38%.
On the same count and under the same terms, to `Cc1noc(NC(=O)c2ccc(C)c(F)c2)n1` belongs -3.27%; to `NC(=O)COc1ccc(CNCc2ccc(F)c(F)c2)cc1`, -31.1%.
The same measure, in the same setting: to `COCc1cc(NCc2cc(F)ccc2F)n2nccc2n1` belongs -13.4%; to `CCCc1nnsc1C(=O)NCC1CCN(c2ccccn2)CC1`, -0.668%.
Still for that read-out and setting: the same measure for `Cc1cc2n(n1)CC(CNCc1ccnc(-n3ccnc3C)c1)CN2` (stereo not given): -3.5%; for `Cc1ccc(-c2nc(CN3CCn4c(nnc4C4CC4)C3)cs2)o1`: -88.7%.
As for `O=C(NCCc1cccc(F)c1)NCC(O)c1cccc(F)c1` (stereo not given), the Percent Effect is 32.2%.
Still for that read-out and setting: the same measure for `COCCC(=O)N1CCC2(COCc3cnc(-c4ccccc4)nc32)C1` (stereo not given): -3.09%; for `COc1cccc(C(=O)Nc2cc(CC(C)C)nn2C)c1`: 12%; for `CCCc1n[nH]c(C2CN(C(=O)CCCn3cccn3)CCO2)n1` (stereo not given): -21.7%.
On the same count and under the same terms, the same measure for `Cc1ccc(Cl)cc1N1CCC(CNC(=O)CCn2ccnc2)C1` (stereo not given): -19.4%.
Take `Cc1cc(C)c(OCC(=O)NS(=O)(=O)c2c(C)noc2C)c(C)c1`: the Percent Effect amounted to 21.6%.
On the same count and under the same terms, the same measure for `CN(C)C(=O)C1CN(Cc2c[nH]cn2)CCN(C2CCOCC2)C1` (stereo not given): -8.14%.
`Cc1cc(C)n(CC2CCCN2CCCS(N)(=O)=O)n1` (stereo not given): the Percent Effect is -25.1%.
On the same count and under the same terms, the same measure for `O=C(NCCc1nnc2n1CCC2)NCC1(c2cccc(F)c2)CC1`: 4.87%.
Same read-out and setting: the same measure for `O=C1CC[C@H]2[C@H](CCN2C(=O)C2CCOCC2)N1Cc1ccncc1`: -35.2%; for `CC(C)c1nccn1C1CCCN(C(=O)c2ccc3c(c2)OCO3)C1` (stereo not given): 10.5%.
On the same count and under the same terms, the same measure for `Cc1nn(C)c(Cl)c1C1CCCN1C(=O)c1nccnc1N` (stereo not given): 22.4%; for `CC(C(=O)N1CCCN(c2ncccc2C#N)CC1)n1ccnc1` (stereo not given): 24%.
As for `CCCSCC(=O)NS(=O)(=O)c1ccc2c(c1)OCCO2`, the Percent Effect came out at 19.7%.
On the same count and under the same terms, to `O=C(CCc1nccs1)N1CCN(c2cccnn2)CC1` belongs 12.9%; to `O=C(CN1CCCS1(=O)=O)NCCOc1ccc2c(c1)CCC2`, 9.97%.
`O=S(=O)(NC1=NCN(CCc2cccs2)CN1)c1ccc(F)cc1`: the Percent Effect was -18.8%.
Still for that read-out and setting: to `Cn1nc(C2CCCN(Cc3ccsc3)C2)c2nccnc21` (stereo not given) belongs -14.3%; to `COc1ccc(-c2nnc(SC(C)C(=O)NCC(C)C)[nH]2)c(OC)c1` (stereo not given), 8.94%.
With `CCOCCn1c(=O)[nH]c2cc(C(=O)N(C)CCc3cn[nH]c3)ccc21`, the Percent Effect is -26.7%.
The same measure, in the same setting: the same measure for `COCCN1C[C@@H]2CN(Cc3ccsc3)CCC[C@]2(C(=O)O)C1`: -14.2%.
Same read-out and setting: to `CC(C)(C)n1ncc2c1NC(=O)CC2c1ccc(OCC(N)=O)cc1` (stereo not given) belongs 21.3%; to `CC(C)(C)OC(=O)N1CCN(C(=O)c2sccc2C2CC2)CC1`, -0.841%.
